Hits are enriched below; roughly 27% of the tested compounds scored in any of these assays.
Cav32 inh – Cav3.2 calcium influx blockers – cell-based, Fluo-4 calcium fluorescence, FDSS, MLSMR library, primary screen. Voltage-dependent T-type calcium channel subunit alpha-1H (Homo sapiens), O95180. Cav3.2-expressing cells; hits give low values. B-score at 10 µM. 4% of 100,000 active. AID 449739, 2010;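 active = single-dose well whose peak fluorescence ratio is a statistical outlier from its plate by either plate-standardised score or position-corrected B-score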
CYP2C19 inh – blockers of cytochrome P450 2C19 activity – biochemical, luminescence, ADME assay, primary screen | CYP2C19 Supersomes, luciferin-H EGE luminescence, 30 min | 21% of 96,000 active | P33261 | inhibition, % at 5 µM;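 active = CYP2C19 inhibition above a set limit at 5 µM in the primary screen, cut at about 50% in these data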;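 note: plate controls were negative control wells for no effect and 2.5 mM tranylcypromine positive control for full effect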
Target sequence (P33261 whole entry, looked up): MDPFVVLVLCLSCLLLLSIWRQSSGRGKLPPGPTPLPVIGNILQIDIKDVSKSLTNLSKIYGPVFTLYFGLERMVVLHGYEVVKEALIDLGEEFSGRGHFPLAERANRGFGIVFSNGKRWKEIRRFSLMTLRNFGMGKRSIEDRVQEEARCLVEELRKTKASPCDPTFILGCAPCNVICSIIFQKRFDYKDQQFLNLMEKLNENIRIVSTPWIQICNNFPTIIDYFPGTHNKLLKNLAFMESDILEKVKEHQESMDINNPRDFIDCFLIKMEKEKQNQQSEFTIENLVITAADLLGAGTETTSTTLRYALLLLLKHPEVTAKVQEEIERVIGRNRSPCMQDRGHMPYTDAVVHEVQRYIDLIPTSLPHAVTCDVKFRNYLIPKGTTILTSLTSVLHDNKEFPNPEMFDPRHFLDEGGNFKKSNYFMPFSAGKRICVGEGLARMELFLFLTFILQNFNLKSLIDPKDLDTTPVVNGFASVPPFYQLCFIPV
PTK2B oligo ant – antagonists of Pyk2 self-association, primary screen, Q293 cells, FERM NanoBiT luminescence, HTS. hits give low values. z-score (the deposit names both 25 µM and 10 µM). Protein-tyrosine kinase 2-beta (Homo sapiens), Q14289. 0.83% of 99,000 active. AID 1347419, 2020;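 active = Z-score of -3 or lower, scaled per plate to the spread of control and sample wells; inactive = z-score above -3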;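 note: negative z-score means lost luminescence so less FERM oligomerization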
CYP2C19 activ – human CYP2C19 activators, primary screen, biochemical, luminescence; Cytochrome P450 2C19 (Homo sapiens), P33261; recombinant CYP2C19, luciferin-H EGE luminescence; hits give high values; 0 = fully inhibited enzyme, 1 = untreated enzyme; activation factor at 5 µM; 96,000 tested, under 10 active; AID 1025, 2008;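 active = activation factor of at least 2 at 5 µM in the primary screen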;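 note: 0 = wells with 2.5 mM tranylcypromine and 1 = vehicle-only wells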
CYP2C9 act – human CYP2C9 activators, primary screen, biochemical, luminescence. Cytochrome P450 2C9 (Homo sapiens), P11712. recombinant CYP2C9, luciferin-H conversion; hits give high values; factor 1 = untreated enzyme, 0 = blocked. activation factor at 5 µM. 1.4% of 96,000 active. AID 1024, 2008;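 active = activation factor of 2 or more for CYP2C9 at a 5 µM dose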;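 note: 0 = sulfaphenazole-blocked wells and 1 = vehicle-only wells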
CYP2C9 inh – blockers of cytochrome P450 2C9 activity – biochemical, luminescence, ADME assay, primary screen | P11712 | 20% of 96,000 active | CYP2C9 Supersomes, luciferin-H conversion | AID 777, 2007 | inhibition, % at 5 µM;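 active = blocking of liver enzyme CYP2C9 beyond about 50% at 5 µM, limit read from the data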
* marks the source's active call; other numbers are inactive results; . = no result shown.

SMILES	Cav32 inh	CYP2C19 inh	PTK2B oligo ant	CYP2C19 activ	CYP2C9 act	CYP2C9 inh
COc1ccc(-c2nnc(SCC(=O)NCc3ccco3)o2)cc1	0.22	65.0*	0.76	0.3	1.3	-30.3
CN=c1sc2ccccc2n1CC(O)COc1ccccc1 (configuration not stated)	-0.914	96.1*	-0.3	0	0.3	70.6*
O=C(NC1CCCC1)c1noc2c1CCCCC2	1.45	42.5	-0.65	0.6	0.7	29.5
COC(=O)C1=C(C(=O)OC)[C@@H]2N(Cc3ccccc3)c3ccccc3[C@@]23C[C@@H](C(=O)OC)N=C3N1	0.153	.	.	.	.	.
COC(=O)Cc1[nH]nc2c1C1(C(=O)N(Cc3ccccc3)c3ccccc31)C(C#N)=C(N)O2 (configuration not stated)	0.501	64.5*	-0.03	0.4	0.4	60.8*
CC1CCC(n2c(=S)[nH]c3ccccc3c2=O)CC1 (configuration not stated)	-0.264	34.0	0.43	0.7	0.8	23.1
CCCCOc1ccc(NC(=O)CSc2nnnn2C)cc1	0.806	-23.3	-0.3	1.2	1.1	-9.4
O=C(NC1CCCC1)c1ccc2nc[nH]c2c1	-0.0416	-12.6	-0.21	1.1	1.2	-24.9
Cc1nc(NC(C)c2ccccc2)c2oc3ccccc3c2n1 (configuration not stated)	-1.91	44.4	-0.58	0.6	0.4	60.9*
COc1ccc(CCNC(=O)CSc2ccc3ccccc3c2)cc1OC	.	.	0.5	.	.	.
CC1CCc2cc(F)ccc2N1C(=O)CSc1nnc2c(n1)[nH]c1ccc(F)cc12 (configuration not stated)	-1.69	76.7*	-2.32	0.2	0.4	56.8*
COc1ccccc1OCC(=O)Nc1ccccn1	.	9.5	1.64	0.9	1	4.7
CCCCCc1c2c(cc(O)c1C(=O)O)OC(=O)c1c(cc(OC)cc1C(=O)CCCC)O2	-3.95*	.	.	.	.	.
CS/C(=N\S(=O)(=O)c1ccc(Cl)cc1)c1ccccc1	-2.12	95.6*	1.06	0	0.1	88.7*
COc1ccc(-n2c(SCCC#N)nnc2-c2cc(Cl)ccc2OC)cc1Cl	-4.3*	.	-0.79	.	.	.
CCc1ccc(CCC(=O)Nc2ccccc2C(=O)O)o1	1.85	13.3	-1.09	0.9	0.5	52.2*
CCc1cc2c(=O)n(-c3ccccc3)c(=S)[nH]c2s1	-0.103	1.2	-0.12	1	0.9	7.9
Oc1ccccc1C1=Nc2nc3ccccc3n2C(c2ccccc2)C1 (configuration not stated)	-7.82*	92.4*	-0.22	0.1	0	98.7*
CC(C)C(=O)Nc1c(-c2cccs2)c(=O)c2ccccc2n1C	-0.915	-0.7	0.86	1	1.1	-14.2
Cc1sc2nc(C(C)C)nc(SCC(=O)N3CCN(C(=O)c4ccco4)CC3)c2c1C	1.72	79.6*	0.12	0.2	0.1	92.0*
C(=N\c1nc2ccccc2n1Cc1ccccc1)/c1cccs1	0.431	6.6	0.39	0.9	0.6	36.5
COc1cccc(C2C3=C(CCCC3=O)Nc3nc(-c4cc(OC)c(OC)c(OC)c4)nn32)c1 (configuration not stated)	0.836	62.0*	0.83	0.4	0.5	49.6
C[C@H](NC(=O)c1nc[nH]c1C(=O)NC1CCN(C(=O)OC(C)(C)C)CC1)C(=O)OCc1ccccc1	0.62	.	.	.	.	.
CC(=O)N(C)c1ccc(OCC(O)COc2ccc(N(C)C(C)=O)cc2)cc1	0.029	-11.1	0.25	1.1	1.1	-6.4
COC(=O)C1=C(N)Oc2cc(C)n(Cc3ccco3)c(=O)c2C1c1cccc(Cl)c1 (configuration not stated)	-4.59	34.5	-2.91	0.7	0.4	55.5*
SMILES	Cav32 inh	CYP2C19 inh	PTK2B oligo ant	CYP2C19 activ	CYP2C9 act	CYP2C9 inh
O=C(Nc1ccc2c(c1)OCCO2)c1ccccc1F	0.0756	4.3	-0.36	1	1	-3.9
COc1ccc(C(=O)NCCn2cc(SCC(=O)NCc3ccco3)c3ccccc32)cc1	-2.22	96.1*	0.26	0	0.1	85.4*
CCN(CC)C(=O)COc1cccc2ccccc12	-0.00241	93.0*	-0.23	0.1	3.7*	-265.8
Cc1nc2ccc(S(=O)(=O)Nc3ccccc3C)cc2s1	-0.249	97.2*	-0.76	0	0.3	69.6*
COc1ccc(N2CCN(C(=O)CCCOc3cc(=O)n(C)c4ccccc34)CC2)cc1	1.46	88.4*	-0.19	0.1	0.1	87.8*
CCN1CCCC1CNC(=O)C1c2cc(OC)c(OC)cc2C(=O)N(C)C1c1cccnc1 (configuration not stated)	-0.0638	-8.6	-0.18	1.1	1	-0.7
O=S(=O)(c1ccc2ccccc2c1)N1CCCCC1	0.058	32.8	0.02	0.7	2.5*	-154.8
CCn1cc(Br)c(C(=O)N2CCN(c3ccccc3)CC2)n1	0.597	84.6*	0.03	0.2	2.1*	-112.1
C=CCn1c(COc2ccc(F)cc2)nnc1SCC(=O)N1CC(=O)Nc2ccccc21	0.307	47.7	0.33	0.5	2.1*	-109.8
O=S(=O)(c1ccc2nc(Cc3cccc(C(F)(F)F)c3)[nH]c2c1)N1CCOCC1	-2.12	67.0*	-0.88	0.3	0.1	86.4*
CCOc1ccc(N(CC(=O)NCC2CCCO2)S(=O)(=O)c2ccc(Cl)cc2)cc1 (configuration not stated)	0.345	87.9*	-0.17	0.1	0.6	44.6
Cc1ccc(-n2c(C)cc(C(=O)COC(=O)C3=NNC(=O)CC3)c2C)cc1	0.364	61.5*	-1.12	0.4	0.5	52.4*
COc1ccc(C2C(C(=O)NCCN(C)C)c3ccccc3C(=O)N2C)cc1OC (configuration not stated)	-0.000278	-20.6	0.07	1.2	1.1	-12.0
Cc1ccccc1CS(=O)(=O)CCC(=O)NCCCN1CCN(c2ccccc2F)CC1	0.288	2.5	2.13	1	1	-3.7
CCOC(=O)N1CCN(C(=O)CSCC(=O)Nc2nc(-c3ccccc3)cs2)CC1	-2.66	.	-1.57	.	.	.
COc1cc(S(=O)(=O)NCC2COCCO2)ccc1-n1cnnn1 (configuration not stated)	-0.538	28.2	0.24	0.7	0.9	7.7
CCCOc1ccc(CC(=O)NNC(=S)Nc2ccccc2)cc1Br	-3.27	.	-0.41	.	.	.
CCOC(=O)c1cccc(NC(=O)CCS(=O)(=O)c2cccc3nsnc23)c1	.	77.4*	-0.03	0.2	0.3	72.4*
CC(C)[C@@H]1NC(=O)c2cc([N+](=O)[O-])cc(I)c2NCCC[C@@H](C(N)=O)NC(=O)[C@H](CO)NC1=O	0.407	.	.	.	.	.
O=C(CN1C(=O)NC2(CCCCCC2)C1=O)NCc1ccco1	0.79	6.6	-0.52	0.9	0.9	5.9

Source: PubChem BioAssay
